# Hit rate of the full screen: of about 68,000 compounds, about 2,700 (4%) showed an effect of 50% or more. The sample as a whole holds a higher share of strong results than the screen did.
# System: Plasmodium berghei
# Assay: Screen against P. berghei liver stage (PbLuc), transformed with Luciferase, at 2uM
# Assay type: functional, HepG2
# Conditions: tested at 2 uM
row,SMILES,INHIBITION [%]
1,CC(C)N1CC(C(=O)NCc2ccnc(-n3cccn3)c2)CC1=O (stereo not drawn),-47.05
2,CSc1ccc2c(C)cc(N[C@@H](C)CO)nc2c1,71.67
3,CSc1nc2ncc3c(=O)n(CCN4CCCCC4)ccc3n2n1,8.9
4,O=C(Nc1ccccc1Oc1cccc(F)c1)NC1CCS(=O)(=O)C1 (stereo not drawn),11.88
5,O=C([C@H]1COC[C@H]2CN(c3ccncn3)C[C@H]21)N1CCCC1,53.55
6,O=C1CCC2(CCC(NCc3ccoc3)CC2)N1 (stereo not drawn),-29.46
7,CC(NC(=O)CSCC(N)=O)c1ccc(Oc2ccccc2)cc1 (stereo not drawn),29.97
8,CN1CC(=O)N(c2cnn(C)c2)CC12CCN(Cc1nccn1C)C2 (stereo not drawn),8.65
9,CC(C)c1nc(C2CCCN(C(=O)CCn3ccccc3=O)C2)no1 (stereo not drawn),29.59
10,Cc1cc(CN(C)C(=O)NC(C)Cc2ccco2)no1 (stereo not drawn),45.62
11,O=C(C1CCC1)N1CCCC1c1nnc2n1CCCCC2 (stereo not drawn),41.56
12,Cc1nn(C)c(N2CCOCC2)c1CNCc1ccnn1C,8.06
13,CC(=O)N1N=C(c2cccs2)OC1C(=O)Nc1ccc(C(C)C)cc1 (stereo not drawn),19.09
14,Cc1cc(CN(C)C(C(=O)O)c2cccc(C(F)(F)F)c2)on1 (stereo not drawn),-53
15,Cc1nccc(N2CCCC(C)(C(=O)NC3CCCC3)C2)n1 (stereo not drawn),1.42
16,Cc1cn(CC(=O)Nc2cc(C(C)(C)C)nn2C)cn1,53.66
17,CN1CC(C(=O)NCc2ccnc(-n3cccn3)c2)CC1=O (stereo not drawn),67.99
18,CN(C)Cc1nc2c(o1)CN(S(=O)(=O)c1cccs1)C2,-0.45
19,COCc1nc(C(=O)NS(=O)(=O)c2c(C)c(C)cc(C)c2C)cs1,18.85
20,CCc1nnc(Nc2cc(C)nc(C3CCN(c4ccncn4)C3)n2)s1 (stereo not drawn),37.36
21,COc1ccc(C(=O)N2CCCCC2c2ccccn2)c(OC)n1 (stereo not drawn),21.05
22,Nc1ncc(C(=O)N2CCC(O)(CO)CC2)c(-c2ccccc2)n1,32.04

row,SMILES,INHIBITION [%]
1,COc1cccc(-c2cc(C(=O)NCCCn3cnnc3)[nH]n2)c1,-48.78
2,O=C(c1ccc(=O)[nH]n1)N1CCc2ccccc21,54.52
3,Cc1ccc2[nH]c([C@H]3CCN(CC4CCCCC4)C3)nc2c1,63.89
4,CC(C)(C(=O)NCC(=O)N1CCCC1)c1ccccc1F,5.47
5,CN(C)c1nccc(C2CN(c3ccccc3)CCO2)n1 (stereo not drawn),-39.97
6,O=C1NCCCCC1NCc1csc(-c2ccc(F)cc2)n1 (stereo not drawn),13.91
7,COc1ccc(CN2CCC(c3cc(O)nc(C)n3)C2)c(F)c1 (stereo not drawn),-30.34
8,COCCN1C[C@H]2CN(C(=O)NC(C)C)CCN2C1=O,58.6
9,CCCC(=O)N1CCC2(CC1)CC(NC(C)=O)c1ccccc1O2 (stereo not drawn),-25.44
10,CCCC(=O)N1CCC2(CC1)COC2,54.01
11,CC(C)(C)NC(=O)c1cccc(CN2CCS(=O)(=O)CC2)c1,12.32
12,CCc1nc(C2CCCN(C(=O)c3ccc(OC(C)C)nc3)C2)no1 (stereo not drawn),54.92
13,COc1ncc(CN2C[C@@H]3CC[C@@](O)(c4ccc(C)cn4)[C@@H]3C2)cn1,-2.21
14,CCc1nc(C2CCCN2CCCSC)no1 (stereo not drawn),55.92
15,CCOc1cccc(C(C)NC(=O)N2CCC3(CC2)OCCO3)c1 (stereo not drawn),58.01
16,Cc1ccsc1C(=O)N(C)Cc1ccncc1,-32.02
17,COCCNC(=O)N1CCN(C(C)C(=O)NC(C)C)CC1 (stereo not drawn),21.22
18,CC(C)NC(=O)C1CN(C(=O)c2ccccc2)CC12CCOCC2 (stereo not drawn),34.48
19,CCN(Cc1cc(=O)n2cc(Br)ccc2n1)C1CC1,-15.9
20,CN(C)c1cc(CNC(=O)CC2CCCCC2)ccn1,55.33
21,O=C(c1cccc(OC2CCCC2)c1)N1CCCC(n2cncn2)C1 (stereo not drawn),27.55
22,CCN1CC(C(=O)NCc2ccnc(-n3cccn3)c2)CC1=O (stereo not drawn),2.46

row,SMILES,INHIBITION [%]
1,CCOCc1cnc2n1CCN(C(=O)C1=CCCC1)C2C (stereo not drawn),21.92
2,Cc1cccc(C(=O)N2CCCC(Cc3cncc4ccccc34)C2)n1 (stereo not drawn),33.77
3,Cc1ncc(CN(Cc2ccccn2)Cc2ccccc2Cl)n1C,-6.19
4,CN(Cc1ccccc1O)C(=O)NC1CCCN(c2ncccn2)C1 (stereo not drawn),-12.48
5,Cc1nc(-c2ccccc2C)n(CC(=O)NC(C)C2CC2)n1 (stereo not drawn),12.66
6,c1ccc2oc(CCCN3CCCC3c3noc(C4CC4)n3)nc2c1 (stereo not drawn),18.86
7,CCc1nccn1C1CCCN(C(=O)Cc2ccc(OC)c(F)c2)C1 (stereo not drawn),29.71
8,CCN(CC(=O)N(C)C)C(=O)c1ccc(-c2nc(C)cs2)cc1,53.81
9,Cn1cccc1C(=O)NS(=O)(=O)c1cnn(-c2ccccc2F)c1,25.21
10,CCn1nc(C)c2nc(C(C)C)nc(NCc3ccccn3)c21,-11.34
11,CNC(=O)[C@@H]1C[C@H](N)CN1S(=O)(=O)c1cc(C)c(Cl)cc1C,25.45
12,Cc1cc(C(F)(F)F)c2c(=O)n(Cc3cc(C)on3)n(C)c2n1,1.36
13,COCCn1cnc(-c2cc(C(=O)NC(C)C)c3ccccn23)c1,1.48
14,COC(=O)N1CC2(CCNCC2)c2cc(Cl)ccc21,22.71
15,CC(C)NC(=O)CN(C1CC1)C(C)C1CC1 (stereo not drawn),-26.26
16,O=C(CCC(=O)N1CCOCC1)NCc1cccnc1-n1cccn1,-15.37
17,COc1ccc2c(ccn2CCCN)c1,-19.92
18,Cc1nn(C)c(N2CCOCC2)c1CNCC1CCCN1C (stereo not drawn),53.98
19,Cc1cc2c(N3CCCC(OCc4cccnc4)C3)ncnc2s1 (stereo not drawn),3.62
20,CCOc1cc(C(=O)N2CCCC(c3noc(CC)n3)C2)ccn1 (stereo not drawn),43.79
21,O=C(c1ccco1)N1CCOCC2(C1)CN(c1ccccc1)C(=O)CO2 (stereo not drawn),16.48
22,COC1CCN(C(=O)COC(C)=O)CC(=O)N(C)c2ccccc21 (stereo not drawn),-46.46

row,SMILES,INHIBITION [%]
1,CC(C)CC(NC(=O)c1ccc[nH]1)C(=O)N1CCC(CO)CC1 (stereo not drawn),20.3
2,COc1ccc(-c2nnsc2C(=O)N2CCSCC2)cc1,-20.55
3,O[C@@H]1CC(CNCC2CCCC2)(COc2cccnc2)C[C@@H]1O (stereo partly drawn),42.64
4,C=Cc1ccc(C(=O)N2CCCC(Nc3ccccc3)C2)cc1 (stereo not drawn),43.86
5,CCC(c1ccc(F)cc1)N1CCn2c(CO)nnc2C1 (stereo not drawn),18.76
6,O=C(NCc1cncc2c1CCN(CC1CCOC1)C2)c1ccco1 (stereo not drawn),7.33
7,CCc1nnc2n1CCN(CC(=O)Nc1cc(C)nn1C)C2,12.81
8,Cc1cccc(N2CCN(C(=O)NC(C)c3nncn3C)CC2)c1 (stereo not drawn),48.64
9,Cc1cc(CN(C)c2nc(-c3ccco3)nc3c2CCN(C)CC3)on1,67.05
10,Cc1cc(CN(C)C(=O)NCc2ccnc(SC(C)(C)C)c2)no1,14.69
11,CCN(CC)c1ccc(C(=O)N2C[C@H]3CC[C@@H](C2)N(CCOC)C3)cc1,-34.04
12,CC(=O)N(Cc1noc(C)n1)C1CCN(Cc2ccncc2Cl)C1 (stereo not drawn),53.72
13,OC(COCc1ccco1)CN1CCc2c(ncn2C2CC2)C1 (stereo not drawn),35.23
14,Nc1nnc(C2CC(=O)N(c3ccccc3)C2)s1 (stereo not drawn),74.36
15,CC(C)CN1CCC2(CCN(Cc3ccoc3)CC2)C1=O,44.43
16,COc1ccc2nnc(CCC(=O)Nc3nc4c(s3)CCCCC4)n2n1,48.59
17,Cc1nn(C)c(N2CCOCC2)c1CNCC1CCN(C2CC2)C1 (stereo not drawn),59.03
18,Cc1noc(C)c1CN1CCn2c(COC(C)C)nnc2C1,40.71
19,CN(C)Cc1nn(C)c2c1CCN(C(=O)CC1CC1)C2,-1.31
20,CC(C)(C)C(=O)N1CCCC1(C(=O)N1CCCC1)c1cnccn1 (stereo not drawn),33.56
21,N[C@@H]1c2ccccc2C2(CCN(c3ncccc3C(F)(F)F)CC2)[C@H]1O,-7.99
22,CNC(=O)[C@@H]1C[C@H](N)CN1S(=O)(=O)c1cc(Cl)c(Cl)s1,18.19

row,SMILES,INHIBITION [%]
1,Cc1ncsc1CCN(C)C(=O)CN1CCOC1=O,29.13
2,Cc1ccc(C(=O)N2CCC3(CCC(C(=O)NCC4CC4)O3)CC2)o1 (stereo not drawn),38.09
3,CCc1oc(C(=O)NC(C)c2ncn[nH]2)cc1CN1CCCC1 (stereo not drawn),38.24
4,CC(C)N(C)C(=O)C1CCC(=O)N(CCc2cccc(F)c2)C1 (stereo not drawn),68.39
5,CC(NCc1ccccn1)c1cc2c(cc1Br)OCCO2 (stereo not drawn),8.93
6,CCCN(CCO)C(=O)C1CCC(=O)N(CCc2ccc(Cl)cc2)C1 (stereo not drawn),-16.93
7,Cc1cnc(N2Cc3cnn(Cc4ccc(F)cc4)c3C2)nc1N(C)C,41.78
8,CC(C)(C)n1cc(CNc2ccc(CNS(C)(=O)=O)cc2)cn1,38.49
9,O=C(C1CCOCC1)N1CCC2(CC1)CN(c1ccsc1)C(=O)CO2,-17.15
10,O=S(=O)(c1ccc2c(c1)OCCO2)N1CCc2ccccc2C1,50.57
11,CC(C)c1ncncc1C(=O)N1CCN(Cc2cccnc2)CC1,33.61
12,Cn1cccc1C(=O)N1CCc2c(CNS(C)(=O)=O)cncc2C1,6.66
13,Cc1cc(C[C@@H]2COC[C@H]2NCc2ccc(C)c(C)c2)on1,53.24
14,CC(=O)N1CCCC(c2ccc3sc(N)nc3n2)C1 (stereo not drawn),17.01
15,CCOc1ccc(Oc2cc(CN)ccn2)cc1,16.95
16,COC(=O)c1ccc(C2CC(=O)Nc3c2cnn3C)cc1 (stereo not drawn),13.95
17,CCN1c2ccc(-c3cncn3CC(=O)NC(C)(C)C)cc2CC1C (stereo not drawn),51.57
18,O=C(c1cc[nH]n1)N1CCc2ncnc(N3CCSCC3)c2CC1,24.55
19,c1coc(-c2nc3c(c(N4CCCN5CCC[C@H]5C4)n2)CCNCC3)c1,-53.14
20,Cc1nc(CNCC2CN(C)CCO2)cs1 (stereo not drawn),-50.23
